tested on: TRKB; conditions: concentration: 1 μM, replicates: in singlicate; n = 1
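Further: KINOMEscan kinase panel screen.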

| SMILES | %Inh [%] |
| --- | --- |
| CCn1c(-c2nonc2N)nc2c(-c3ccccc3)ncc(OCCCN)c21.O=C(O)C(F)(F)F.O=C(O)C(F)(F)F [GSK260205] | 23 |
| Cc1ccc(-c2ccc3occ(-c4ccc(S(C)=O)cc4)c3c2)nn1 (stereo not drawn) | 0 |
| Cn1cc(-c2ccc3c(c2)CCN3C(=O)Cc2cc(F)cc(F)c2F)c2c(N)ncnc21 [GSK2634140] | 0 |
| COc1ccc(C)c(Nc2ccnc(Nc3ccc(-c4cnc[nH]4)cc3)n2)c1.Cl [GW784041] | 0 |
| c1ccc(Oc2ccc(Nc3ccnc4cc(-c5ccc(CN6CCCCC6)o5)ccc34)cc2)nc1 [GW567143] | 18 |
| CN(c1ccc(F)c(NC(=O)c2cccc(OC(C)(C)C#N)c2Cl)c1)c1ccc2nc(NC(=O)C3CC3)sc2n1 | 0 |
| COc1cc(Nc2nccc(N3CCC(NS(=O)(=O)c4ccc(NC(C)=O)cc4)CC3)n2)cc(OC)c1OC [GSK1379825] | 27 |
| Cc1ccc(C)c(NC(=O)Nc2ccc(C)c(-c3ccc(C(=O)Nc4ccncc4)cc3)c2)c1 [GSK1398473] | 0 |
| CCNc1nccc(-c2c(-c3ccc(F)cc3)ncn2C2CCN(C)CC2)n1 | 0 |
| Cc1ccc(NC(=O)c2cccc(N3CCCCC3)c2)cc1-c1ccc(C(=O)NCC2CC2)cc1 [GSK1917008] | 0 |
| Cl.Cl.NCC(NC(=O)c1cc(-c2cccnc2)c(-c2ccnc3[nH]ccc23)s1)c1ccccc1 (stereo not drawn) [GSK1323434] | 40 |
| COc1cccc(-c2nc(-c3ccccc3)[nH]c2-c2ccncc2)c1 [SB-610250] | 0 |
| Cn1cc(-c2cnc(N)c3c(-c4ccc5c(c4)CCN5C(=O)Cc4ccccc4)csc23)cn1 [GSK2593074] | 80 |
| CN(C)CCNS(=O)(=O)c1ccc(-c2ccnc3[nH]ccc23)cc1 [GSK977620] | 63 |
| O=C(Nc1n[nH]c2nc(-c3cccc(O)c3)ccc12)C1CC1 [SB-711805] | 19 |
| Nc1cccc(-c2ccc3c(N)n[nH]c3c2)c1 [GSK2193613] | 40 |
| Cl.O=C(Nc1ccc(Oc2ccc3[nH]c(NC(=O)c4ccco4)nc3c2)cc1)Nc1cc(C(F)(F)F)ccc1F [GW683134] | 98.3 |

| SMILES | %Inh [%] |
| --- | --- |
| COc1cccc2c(-c3ccncc3)c(-c3ccc(F)cc3)nn12 [GW468513] | 11 |
| COc1cc(Nc2ccnc3cc(-c4ccncc4)ccc23)cc(OC)c1OC.Cl [GW494610] | 7 |
| O=C(O)C(F)(F)F.O=c1[nH]ccc2nc(N[C@@H]3CCNC3)nc(Nc3ccc4c(c3)S(=O)(=O)CC4)c12 [GSK2181306] | 92.8 |
| Cl.N#CCc1ccc(Nc2nccc(Nc3ccc(Oc4ccccc4)cc3)n2)cc1 [GW639905] | 39 |
| Cc1ccc(O)cc1Nc1ccnc2cc(-c3ccc(CN4CCCCC4)o3)ccc12 [GW557777] | 0 |
| Cl.Cl.NC(CNC(=O)c1cc(Br)c(-c2ccnc3[nH]ccc23)s1)c1ccccc1 (stereo not drawn) [GSK1322949] | 91.6 |
| CN(c1ccc2c(c1)nc(NCc1ccccc1)n2C)c1ccnc(Nc2ccc(CS(C)(=O)=O)cc2)n1.Cl [GW811603] | 77 |
| Cc1ccc(O)cc1Nc1ccnc2ccc(C(C)(C)C)cc12 [GW856805] | 42 |
| COC(=O)Nc1nc2ccc(Oc3ccc(NC(=O)Nc4cc(C(F)(F)F)ccc4F)cc3)cc2[nH]1.Cl [GW654607] | 94.8 |
| Cn1cc(-c2ccc3c(c2)CCN3C(=O)Cc2cc(F)cc(C(F)(F)F)c2)c2c(N)ncnc21 [GSK2635225] | 49 |
| COc1cccc(CC(=O)N2CCc3cc(-c4cn(C)c5ncnc(N)c45)ccc32)c1 [GSK2608899] | 28 |
| N#Cc1cnc2cc(-c3cnc(CNCCN4CCOCC4)s3)ccc2c1Nc1ccc(Oc2ccccc2)cc1 [GW664114] | 42 |
| O=C(Nc1n[nH]c2cc(-c3cccs3)ccc12)C1CC1 [SB-731284] | 0 |
| CN(C)CCOc1ccc(-c2cc(-c3ccc(Cl)c(O)c3)c(-c3ccncc3)[nH]2)cc1.Cl.Cl [SB-684387] | 21 |
| Cc1cccc(Nc2nc(NCCN)ncc2C(N)=O)c1 [GSK1292139] | 57 |
| COC(=O)Nc1nc2cc(Oc3ccc(NC(=O)Nc4cccc(SC)c4)cc3)ccc2[nH]1.Cl [GW697999] | 82 |

— paper PMC5540273 (PLoS ONE, 2017)
